Shown are actives, neighbours in structure and some others; about 5.7% of the full set was active somewhere.
MPTP block: inhibitors of mitochondrial permeability transition pore; actives 1.4% (n = 360,000); inhibition, % at 10 µM; isolated mouse mitochondria, Ca2+ swelling absorbance, 30 min; AID 602449;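 active = inhibition of 50% or more, scaled per plate between neutral and stimulator controls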;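 note: 0% = DMSO wells given calcium and 100% = 1 mM EGTA wells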
rCAG binder: binds r(CAG) RNA repeats; r(CAG) RNA repeat, TO-PRO-1 dye displacement fluorescence; inhibition, % at 3 µM; actives 1.3% (n = 370,000); AID 651821;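 active = inhibition above the plate cutoff, the mean of all test compounds on that plate plus 3 SD, cut at about 35% in these data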;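 note: 0% = DMSO alone and 100% = 100 µM mitoxantrone as full dye displacement; higher means more dye released from RNA so lower well fluorescence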
GRIN3A LBD mod: modulates the human NR3A ligand-binding domain. NR3A LBD differential scanning fluorimetry, Tm shift; 0% = protein alone, 100% = glycine-bound protein. Tm shift relative to glycine control, % at 25 µM. actives 2.5% (n = 340,000). AID 1259313;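 active = melting temperature shift of at least 10% of the positive control shift, at one fixed dose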
Myeloid diff MLP: compounds promoting myeloid differentiation | ER-HoxA9 myeloid progenitors, lysozyme-GFP differentiation, flow cytometry | calls only at 10 µM | actives 1% (n = 360,000) | AID 624256;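 active = normalized GFP-positive differentiation at or above the plate's own cutoff, the solvent-only control mean plus 3 SD; inconclusive = no clear call, values can overlap the other calls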;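 note: cells exposed to compound for four days before flow analysis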
FAS TE block: FAS thioesterase (human) inhibition; inhibition, % at 15 µM; AID 602261; actives 0.67% (n = 360,000); recombinant FAS-TE, OMFH fluorogenic substrate, fluorescence endpoint; P49327;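 active = compounds whose normalised, plate-corrected inhibition of enzyme fluorescence in the single-dose primary screen is 50% or more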;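 note: 0% = DMSO with enzyme and 100% = substrate without enzyme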
Target sequence (P49327 whole entry, looked up): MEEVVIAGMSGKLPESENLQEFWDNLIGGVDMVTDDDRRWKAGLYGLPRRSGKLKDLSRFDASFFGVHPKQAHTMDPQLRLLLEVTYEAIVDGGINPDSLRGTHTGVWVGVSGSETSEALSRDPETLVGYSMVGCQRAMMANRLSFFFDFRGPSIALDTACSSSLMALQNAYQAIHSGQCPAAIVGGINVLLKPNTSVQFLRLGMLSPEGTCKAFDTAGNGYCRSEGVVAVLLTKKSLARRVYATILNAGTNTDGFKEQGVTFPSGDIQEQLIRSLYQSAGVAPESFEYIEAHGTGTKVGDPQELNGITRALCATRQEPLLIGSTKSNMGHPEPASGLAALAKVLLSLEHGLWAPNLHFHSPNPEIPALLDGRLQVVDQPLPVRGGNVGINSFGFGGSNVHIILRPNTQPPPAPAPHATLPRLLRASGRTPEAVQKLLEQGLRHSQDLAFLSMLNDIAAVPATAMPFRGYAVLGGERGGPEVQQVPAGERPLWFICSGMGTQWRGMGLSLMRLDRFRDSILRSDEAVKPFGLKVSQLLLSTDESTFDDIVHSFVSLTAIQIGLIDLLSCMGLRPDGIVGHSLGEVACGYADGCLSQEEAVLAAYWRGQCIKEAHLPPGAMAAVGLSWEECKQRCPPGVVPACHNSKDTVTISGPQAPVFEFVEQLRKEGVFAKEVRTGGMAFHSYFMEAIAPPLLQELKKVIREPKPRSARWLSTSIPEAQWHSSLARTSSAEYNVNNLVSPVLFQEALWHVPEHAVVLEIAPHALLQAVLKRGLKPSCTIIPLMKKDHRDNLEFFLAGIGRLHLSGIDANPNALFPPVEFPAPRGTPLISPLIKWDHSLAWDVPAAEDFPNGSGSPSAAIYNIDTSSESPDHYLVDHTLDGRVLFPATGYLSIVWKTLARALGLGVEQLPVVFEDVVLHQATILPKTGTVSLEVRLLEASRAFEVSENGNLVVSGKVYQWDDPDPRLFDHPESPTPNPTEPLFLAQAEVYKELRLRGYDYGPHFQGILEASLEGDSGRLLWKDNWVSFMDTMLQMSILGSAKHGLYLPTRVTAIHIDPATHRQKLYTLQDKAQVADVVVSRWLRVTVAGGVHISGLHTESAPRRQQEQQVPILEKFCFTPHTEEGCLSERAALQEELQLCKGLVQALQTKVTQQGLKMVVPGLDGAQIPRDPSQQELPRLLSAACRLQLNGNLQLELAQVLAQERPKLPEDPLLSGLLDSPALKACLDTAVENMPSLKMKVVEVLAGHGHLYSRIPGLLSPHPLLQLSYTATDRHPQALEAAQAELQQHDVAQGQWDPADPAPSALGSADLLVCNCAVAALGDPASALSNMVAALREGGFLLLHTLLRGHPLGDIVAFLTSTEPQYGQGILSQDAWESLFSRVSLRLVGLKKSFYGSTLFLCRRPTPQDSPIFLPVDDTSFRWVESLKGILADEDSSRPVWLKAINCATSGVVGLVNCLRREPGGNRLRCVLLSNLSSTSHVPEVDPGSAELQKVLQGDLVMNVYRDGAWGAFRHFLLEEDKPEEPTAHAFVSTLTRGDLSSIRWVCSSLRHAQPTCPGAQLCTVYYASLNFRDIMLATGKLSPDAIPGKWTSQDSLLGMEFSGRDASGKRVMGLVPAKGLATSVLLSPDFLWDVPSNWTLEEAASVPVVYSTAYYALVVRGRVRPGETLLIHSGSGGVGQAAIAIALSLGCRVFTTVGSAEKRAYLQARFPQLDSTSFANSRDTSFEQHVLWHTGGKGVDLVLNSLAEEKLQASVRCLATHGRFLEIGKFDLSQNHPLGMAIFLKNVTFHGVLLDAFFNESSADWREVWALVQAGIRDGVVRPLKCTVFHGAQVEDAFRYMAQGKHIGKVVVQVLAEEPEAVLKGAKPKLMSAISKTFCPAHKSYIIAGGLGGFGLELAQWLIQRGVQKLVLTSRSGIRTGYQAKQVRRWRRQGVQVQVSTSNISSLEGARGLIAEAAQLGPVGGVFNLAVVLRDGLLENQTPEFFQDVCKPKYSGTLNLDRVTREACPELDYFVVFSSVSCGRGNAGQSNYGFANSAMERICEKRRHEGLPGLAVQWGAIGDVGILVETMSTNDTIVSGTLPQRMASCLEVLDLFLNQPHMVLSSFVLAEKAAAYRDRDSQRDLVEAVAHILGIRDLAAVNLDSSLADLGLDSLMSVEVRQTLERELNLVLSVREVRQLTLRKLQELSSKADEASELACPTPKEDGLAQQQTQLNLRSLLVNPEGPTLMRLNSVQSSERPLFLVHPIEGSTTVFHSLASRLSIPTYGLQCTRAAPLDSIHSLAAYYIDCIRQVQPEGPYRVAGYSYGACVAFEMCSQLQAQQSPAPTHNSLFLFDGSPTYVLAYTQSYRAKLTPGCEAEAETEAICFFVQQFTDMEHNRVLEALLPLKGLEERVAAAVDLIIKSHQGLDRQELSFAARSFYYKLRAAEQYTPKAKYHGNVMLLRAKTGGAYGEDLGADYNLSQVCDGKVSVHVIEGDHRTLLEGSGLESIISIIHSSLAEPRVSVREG
MPTP counter: mitochondrial membrane potential, counter-screen. shares compounds with MPTP block. isolated mitochondria, Rhodamine 123 fluorescence. inhibition, % at 10 µM. actives 78% (n = 5,000). AID 624504; in the data active = inhibition above about 22%;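 note: 0% = DMSO vehicle and 100% = positive control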
MPTP swell DR: dose response confirmation of mitochondrial permeability transition pore inhibitors. shares compounds with MPTP block. isolated mitochondria swelling, absorbance. IC50, µM. actives 58% (n = 780); in the data active = IC50 below about 20 µM
MPTP counter DR: MPTP inhibitor counter-screen activity, dose response | shares compounds with MPTP block | isolated mitochondria counterscreen, fluorescence read-out | actives 49% (n = 780) | IC50, µM; in the data active = IC50 below about 80 µM
Myeloid diff: promotes myeloid progenitor differentiation; AID 651706; actives 2% (n = 2,300); calls only; shares compounds with Myeloid diff MLP; ER-HoxA9 myeloid progenitors, GFP/Mac1 double-positive flow;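 active = share of green or green-and-red cells above 9 and 9% in run 1 or 4 and 3% in run 2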
GFP autofluor: compound fluorescence in myeloid differentiation counter-screen; shares compounds with Myeloid diff MLP; ER-HoxA9 myeloid progenitors, no estrogen, GFP autofluorescence flow cytometry; vehicle wells 0%, positive control 100%; fluorescence response, % (test concentration not listed); actives 7.4% (n = 2,300); AID 651707;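 active = over 5% cells positive for green fluorescent reporter, or over 2% positive for both it and APC stain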;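 note: range taken on the double positive population between DMSO and positive control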
rCAG bind conf: r(CAG) RNA repeat binding, confirmation; actives 70% (n = 4,300); inhibition, % at 3 µM; shares compounds with rCAG binder; TO-PRO-1 dye displacement fluorescence;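 active = inhibition above a per-plate cutoff, the mean inhibition of sample wells plus 3 SD, cut at about 35% in these data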;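 note: loss of TO-PRO-1 fluorescence as compound displaces dye from 1x1 AA loop RNA; 0% = DMSO only wells and 100% = 100 µM mitoxantrone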
dCAG dye counter: DNA CAG dye complex inhibition counter-screen; AID 652068; d(CAG) DNA oligo TO-PRO-1 dye displacement, fluorescence; shares compounds with rCAG binder; actives 94% (n = 4,300); inhibition, % at 3 µM;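 active = inhibition above its plate's cutoff, the mean test-well inhibition plus 3 SD, cut at about 4.8% in these data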;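 note: 0% = DNA dye mix with DMSO and 100% = 100 µM mitoxantrone; hits displace the dye from DNA and so lower well fluorescence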
* hit, by the source's call; i = inactive; ? = inconclusive; / = no result shown; + = active, no number.

SMILES	MPTP block	rCAG binder	GRIN3A LBD mod	Myeloid diff MLP	FAS TE block	MPTP counter	rCAG bind conf	dCAG dye counter	others
COc1ccc(NS(=O)(=O)c2cn(C)cn2)cc1Cl	-1.5	-2.6	-3.9	i	-5.1	/	/	/
Nc1nc2cc3c(cc2cc1C(=O)NCc1ccc(F)cc1)OCO3	85.9*	/	/	+	-4.4	95.1*	/	/	Myeloid diff=i;GFP autofluor=1.4
O=S(=O)(c1ccc(Cl)cc1)N1CCN(Cc2c[nH]c3ccccc23)CC1	-3.4	-0.5	-6.5	i	12.0	/	/	/	Myeloid diff=i;GFP autofluor=0.5
COc1ccc(NS(=O)(=O)c2ccc(O)c(NC(=O)c3ccc(S(=O)(=O)N4CCCCCC4)cc3)c2)cc1	65.9*	67.8*	16.1*	i	-32.8	48.5*	77.6*	39.1*
Cc1ccc(C2(c3ccc(C)cc3)CC2C(=O)Nc2ccc([N+](=O)[O-])cc2O)cc1 (centres undefined)	82.3*	66.3*	0.5	/	-14.9	46.8*	62.2*	29.4*
C[C@@H](NC(=O)C[C@H]1CC[C@H]2[C@@H](COc3ccc(NC(=O)Nc4ccccc4)cc3C(=O)N2C)O1)c1ccccc1	/	11.1	/	/	/	/	/	/
COc1ccc(CCNc2c(C)c(C)nc3ncnn23)cc1	74.5*	-2.9	3.0	i	-5.7	82.5*	/	/	Myeloid diff=i;GFP autofluor=0.0
COC(=O)[C@]12CCCCC=C1N(Cc1ccc(OC)cc1)C(=O)[C@@H]2CC(=O)N1CCN(C(=O)c2ccco2)CC1	/	1.6	/	/	/	/	/	/
Cc1ccc(CCCNC(=O)C2CCC(=O)N(Cc3cccc(F)c3)C2)cc1 (centres undefined)	-1.6	-6.8	-1.0	?	-8.6	/	/	/
C/C(=N\NC(=O)c1ccc(-c2ccccc2)cc1)C1C(=O)c2ccccc2C1=O	76.2*	47.0*	6.5	i	6.1	43.0*	82.8*	49.5*
Oc1c(Cl)cc(Cl)cc1/C=C/c1ccc2cccc(O)c2n1	97.5*	40.7*	25.3*	i	13.1	74.1*	56.1*	21.1*
CC(C)NC(=O)N[C@@H]1C[C@@H]2O[C@@H](CO)CC[C@@H]2O[C@@H]1CCc1ccc(-c2ccc(F)cc2)cc1	/	2.6	/	/	/	/	/	/
CNC[C@H]1OCc2ccccc2-c2ccccc2C(=O)N([C@H](C)CO)C[C@H]1C	-0.9	2.7	/	i	-5.1	/	/	/
N#C/C(=C\c1cc(Cl)cc(Cl)c1O)C(=O)NC1CCCCC1	60.8*	30.6	-1.2	i	43.2	67.5*	/	/	Myeloid diff=i;GFP autofluor=0.3
Cc1csc(NC(=O)Nc2cccc(Cl)c2)n1	91.9*	46.5*	27.9*	i	0.8	75.2*	10.8	15.5*
CC1=NN(c2nc(-c3ccc(Cl)cc3)cs2)C(=O)C1	59.8*	57.9*	19.4*	i	-2.7	16.9	73.4*	39.1*	MPTP swell DR=12.6*;MPTP counter DR=<2.5*
COc1cccc(Nc2nc(C(C)N)cs2)n1 (centres undefined)	-1.6	4.7	/	i	-7.9	/	/	/
Cn1c(-c2ccccc2)c[n+]2c1-c1ccccc1C2	0.2	1.7	1.0	i	-4.5	/	/	/	Myeloid diff=+;GFP autofluor=0.0
Cc1cc(NC(=O)COc2ccc(F)c(Cl)c2)no1	0.7	0.9	-0.4	i	-0.2	/	/	/
Cc1ccc(NC(=O)CSc2ncnc3ccccc23)cc1S(=O)(=O)N1CCCCCC1	62.1*	10.2	-1.5	+	8.9	81.0*	/	/	Myeloid diff=i;GFP autofluor=0.4
Cc1ccc2nsnc2c1NC(=O)c1ccc([N+](=O)[O-])o1	-0.1	/	-2.2	+	-4.5	/	/	/	Myeloid diff=i;GFP autofluor=0.0
N#Cc1c(NC(=O)CSc2ncccn2)oc(-c2ccccc2)c1-c1ccccc1	3.3	27.6	-6.6	i	13.8	/	/	/
CCNC(=O)OC[C@H]1O[C@H](C#Cc2ccc(C(C)(C)C)cc2)C=C[C@H]1OC(C)=O	/	4.8	/	/	/	/	/	/
COc1ccc(-n2c(=O)c3c4c(sc3n3c(=S)[nH]nc23)CCCC4)cc1	1.4	3.9	1.9	i	-0.1	/	/	/
CCN1C(=O)[C@H]2[C@@H](c3ccc(C)cc3)N3C(=O)N(c4cccc(Cl)c4)C(=O)[C@@]3(CC)[C@H]2C1=O	0.5	1.6	0.6	i	-3.0	/	/	/
SMILES	MPTP block	rCAG binder	GRIN3A LBD mod	Myeloid diff MLP	FAS TE block	MPTP counter	rCAG bind conf	dCAG dye counter	others
O=C(Nc1nnc(-c2ccccc2Cl)o1)c1nc2ccccc2s1	95.9*	39.9*	-11.0	i	-2.1	-8.9	47.2*	12.7*
O=C(Nc1nc(-c2ccccc2)cs1)c1ccccc1NS(=O)(=O)c1ccc(F)cc1	93.1*	89.3*	31.6*	i	44.2	34.7*	88.9*	69.6*
CCCc1nnc(NC(=O)CCC(=O)N2CCN(c3ccccc3)CC2)s1	0.6	-5.9	-2.6	i	-3.8	/	/	/	Myeloid diff=i;GFP autofluor=0.0
CC(=O)Nc1ccc(Nc2nc(-c3cc4ccccc4oc3=O)cs2)cc1	1.2	28.2	4.4	i	-10.0	/	/	/
O=C(COC(=O)c1cnccn1)c1ccc2ccccc2c1	1.0	1.9	0.9	i	-6.9	/	/	/	Myeloid diff=i;GFP autofluor=0.3
Cc1ccc(-n2c(O)c(/C=N/Nc3ccc(S(=O)(=O)N4CCOCC4)cc3[N+](=O)[O-])c3ccccc3c2=O)c(C)c1	110.0*	66.5*	-1.1	i	30.7	39.9*	88.0*	71.0*
O=C(CN(c1cccc([N+](=O)[O-])c1)S(=O)(=O)c1ccccc1)NCc1cccnc1	-0.2	0.4	-2.0	i	-2.0	/	/	/
O=[N+]([O-])c1cccc(N/N=C/c2cc([N+](=O)[O-])ccc2O)c1	64.0*	36.2*	31.1*	i	11.2	61.4*	26.8	10.1*
CCN(c1ccccc1)S(=O)(=O)c1ccc(Cl)c(NC(=O)Nc2ccc(Cl)cc2C#N)c1	3.1	5.1	-6.5	i	12.9	/	/	/
CCOc1ccc(Nc2nnc(SCc3nc4ccccc4c(=O)[nH]3)s2)cc1	1.6	2.9	0.8	i	-2.3	/	/	/
Cn1nccc1C(=O)Nc1sc2c(c1C#N)CCCC2	1.7	10.8	2.0	i	-7.7	/	/	/

Screens (PubChem)
